RE007 growth inh = qHTS Assay for Inhibitors of the HIV-1 protein Vpr | S. pombe RE007 Vpr strain, BacTiter-Glo ATP luminescence, 24 h | Potency, µM (titrated, usually from 92.2 µM), hits mostly inhibitors | hit rate 0.21% among 360,000 | AID 651644, 2012; active = well fitted falling curve with a large enough effect; inconclusive = small, poorly fitted or top-dose-only effect; inactive = no such curve, though single readings can be large or run the other way; also: nearly all actives have a fitted effect of over 50% in size
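Fission yeast strain RE007, carrying one chromosomally integrated HIV-1 vpr copy, was seeded at OD 0.01 in PMG+AL medium with 23 nL pinned compound. After 24 h at 30 °C and 99% humidity, viability was read by BacTiter-Glo luminescence.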
Tb PYK inh = qHTS of Trypanosoma Brucei Inhibitors; pyruvate kinase (Trypanosoma brucei), Q57TT1; TbPYK enzyme, Kinase-Glo Plus ATP luminescence, 45 min; Potency, µM (titrated, usually from 76.8 µM), hits mostly inhibitors; hit rate 0.12% among 410,000; AID 624173, 2012; also: nearly all actives have a fitted effect of over 50% in size
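Luminescent Kinase-Glo Plus end-point after 45 min room-temperature reaction of T. brucei pyruvate kinase started with 130 uM ADP (final). Buffer TEA 50 mM pH 7.2 with KCl, MgCl2, BSA, Tween-20; titration-based qHTS with fitted concentration-effect curves.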
Sm TGR inh = qHTS Assay for the Inhibitors of Schistosoma Mansoni Peroxiredoxins | Potency, µM (highest dose often 114 µM), usual class: inhibitors | Schistosoma mansoni thioredoxin glutathione reductase (TGR), Q962Y6 | purified TGR, DTNB reduction, TNB absorbance 405 nm | hit rate 3% among 360,000; also: nearly all actives have a fitted effect of over 60% in size
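First, TGR (20 nM dispensed) and NADPH were mixed with compound. Second, a 15 min room-temperature incubation followed. Third, further NADPH and then DTNB were added to start the reaction. Finally, TNB absorbance was monitored kinetically.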
FMDV inh = High Throughput Screening for Foot and Mouth Disease Virus Antivirals | FMDV antiviral cell-based qHTS | Potency, µM (highest dose often 57.9 µM), most hits filed as inhibitors | hit rate 1.2% among 410,000 | AID 1159524, 2015; calls by dose curve; tested in HEK293T cells; also: read-out not given here; nearly all actives have a fitted effect of over 45% in size
Hits are given with their value; – = inactive; ? = inconclusive; · = no result given; ! = not confirmed by another sample; [ ] = remark or other dose. A selection: hits, their analogues and other compounds. The true share with any hit is near 3.7%. Unless noted, calls follow the shape of the dose curve; as a rule, active = well fitted curve in the direction sought with a large enough effect; inconclusive = small, poorly fitted or top-dose-only effect, or another doubt; inactive = no such curve, though single readings can be large; an effect the other way counts as inactive or inconclusive.

SMILES	RE007 growth inh	Tb PYK inh	Sm TGR inh	FMDV inh
CCN(Cc1ccccc1)C(=O)c1cc2c(OC)c(OC)c(OC)cc2[nH]1	–	–	35.5µM	–
CN(C)c1nc(F)c(F)c(S(=O)(=O)c2ccccc2)c1F	–	–	40µM	–
O=C1C2CC=C(Cl)CC2C(=O)N1CCN1CCOCC1 (centres undefined)	–	–	–	–
CCCCN(C)S(=O)(=O)c1ccc(C(=O)Nc2ccc(-c3nc4ccc(C)cc4s3)cc2)cc1	·	–	–	–
Cc1ccccc1Nc1cc2ccccc2c(=O)[nH]1	–	–	3.2µM	–
COc1ccccc1CNc1nc(-c2ccc3c(c2)OCO3)nc2ccccc12	·	·	·	–
CC(C)(C)Cn1nc(-c2ccc(Cl)cc2)c2c(N)ncnc21	·	·	·	–
Cc1c(/C(O)=C2/C(=O)C(=O)N(Cc3cccnc3)C2c2ccccn2)cnn1-c1ccccc1 (centres undefined)	–	–	·	4µM
COc1cc(CCC(=O)Nc2ccc(C)c(S(=O)(=O)N3CCCCCC3)c2)cc(OC)c1OC	–	–	–	17.8µM
CCCCNC1C(CC)C(CCC)C(C#N)(C#N)C1(C#N)C#N (centres undefined)	–	–	–	32µM
C=CCn1c(-c2ccc(OC)cc2)csc1=Nc1c(C)n(C)n(-c2ccccc2)c1=O	–	–	–	22µM
COc1cccc(-c2cc3c(c(OC)c2)OCCN(Cc2ccccc2O)C3)n1	·	·	·	–
COc1ccc2[nH]c(=O)c(CN(CC3CCCO3)C(=O)Nc3ccc(F)cc3)cc2c1 (centres undefined)	–	–	–	14.1µM
Cc1ccc(NC(=O)c2cc(C)n(-c3ccccc3)c2C)cc1	–	–	–	?
Fc1ccccc1C1c2[nH]c3ccccc3c2CCN1CCCn1cccn1 (centres undefined)	–	–	?	–
CCN(CC)N=Nc1ccc(S(=O)(=O)Nc2nc(C)cc(C)n2)cc1	–	–	11µM!	–
CCOc1ccc(CN(C)C(=O)CCl)cc1	–	–	16µM	25µM
Cc1ccc2cc(CN(CCN3CCOCC3)Cc3nnnn3Cc3ccco3)c(=O)[nH]c2c1C	–	–	35µM	–
O=C(/C=C\c1ccc(O)c(O)c1)O[C@@H](Cc1ccc(O)c(O)c1)C(=O)O	·	·	·	–
CC(C)C[C@H]1CN(CCCC[C@H]2CNC(=O)C(=O)N2CCC2CCCCC2)C(=O)C(=O)N1CCC1CCCCC1	–	–	·	35.5µM
CCN(CC)c1ccc(/C=C2\C(=O)N(c3nnc(C)c(=O)[nH]3)N=C2C)cc1	–	–	–	28µM
CN(C(=O)CSc1nc2c(c(=O)[nH]1)CCCC2)c1ccccc1	·	–	–	–
N#CC1(C#N)C(c2ccccc2)OC23CCCCCC2C1(C#N)C(=N)O3 (centres undefined)	–	–	25µM	–
Cc1cccc(NC(=O)C2CCN(c3nc4ccccc4[nH]3)CC2)c1C	·	–[15.4 µM]	–	–
O=C(O)CN1C(=O)/C(=C\C(Br)=C\c2ccccc2)SC1=S	–	–	20µM	–
SMILES	RE007 growth inh	Tb PYK inh	Sm TGR inh	FMDV inh
Cc1ccc(S(=O)(=O)ON2C(=O)c3ccccc3C2=O)c(C)c1	–	–	1.41µM	?
Clc1ccc(-c2cc3ncc4c(n3n2)-c2ccccc2OC4)cc1	·	–	–	–
CCOC(=O)CCc1c(C)c2cc3c(c(C)c2oc1=O)OCN(CCc1ccccc1OC)C3	·	–	–	–
CC1Cc2ccccc2N1C(=O)CSc1nnc2c(n1)[nH]c1ccccc12 (centres undefined)	–	–	–	14µM
CS(=O)(=O)N1CCC2(CCCN(c3cccc(-c4ccccc4)c3)C2)CC1	·	–	·	–
O=c1c(C(c2ccc(Cl)cc2)c2c(O)nc3n(c2=O)CCCS3)c(O)nc2n1CCCS2	–	–	1.8µM	–
Cc1[nH]n(-c2ccccc2)c(=O)c1C(C[N+](=O)[O-])c1ccccc1Cl (centres undefined)	32µM	–	–	–
Cc1ccc(C(=O)Nc2ccc(Oc3cccc(C(F)(F)F)c3)nc2)cc1	–	–	–	?
Cn1c(=O)n(C)c2cc(NC(=O)CCl)ccc21	–	–	18µM	?
CC(=O)c1cccc(N=Cc2c(O)ccc3ccccc23)c1	–	–	–	–
Cc1cc(=O)oc2cc(OCC(=O)N3CCN(C(C)c4ccccc4)CC3)c(Cl)cc12 (centres undefined)	–	–	–	–
COc1ccc(NC(=O)c2c(N)no[n+]2[O-])cc1	–	–	–	–
COc1ccc(C)cc1NC(=O)NCc1ccc2c(c1)CCN2C(=O)c1ccccc1	·	–	–	?
CCOc1ccc(C(NC(=O)/C=C/c2ccco2)c2ccc(OC)c(OC)c2)cc1 (centres undefined)	–	–	45µM	–
O=C(Nc1ccc(-c2nc3ncccc3o2)cc1)c1ccc(Br)o1	–	–	?	–
COc1ccc(-n2cc(C(=O)NCc3ccc(Cl)cc3)c3ccccc3c2=O)cc1	·	–	–	–
CCOC(=O)CSc1nc2cc3c(cc2c(=O)n1Cc1ccc(C(=O)NCCc2ccc(OC)c(OC)c2)cc1)OCO3	·	–	–	–
Cc1nn(-c2nc3ccccc3[nH]2)c(=O)c2ccccc12	6.3µM	?	–	0.79µM
COC(=O)c1cc2sc(Cl)cc2n1Cc1c(C)cc(C)cc1C	·	–	–	–
Cc1c(C(=O)NCCCc2ccncc2)cnn1-c1ncc2c(n1)-c1ccccc1CC2	·	·	·	–
CCCCNc1sc(S(=O)(=O)CC)nc1S(=O)(=O)c1ccc(C)cc1	·	–	–	–
Cc1ccc(CS(=O)(=O)c2ncc(Cl)c(C(=O)Nc3nnc(C(C)C)s3)n2)cc1	–	–	18µM	11µM
COc1ccc(C2NN=C(c3c[nH]c4ccccc34)C2O)cc1 (centres undefined)	·	–	?	–
O=c1c(C(c2ccc(F)cc2)c2c(O)nc3n(c2=O)CCS3)c(O)nc2n1CCS2	–	–	0.79µM	–
CCOC(=O)c1c(-c2ccccc2)oc2ccc(NS(=O)(=O)c3ccc(C(C)C)cc3)cc12	·	–	–	–
SMILES	RE007 growth inh	Tb PYK inh	Sm TGR inh	FMDV inh
CCN(CC)S(=O)(=O)c1cccc(-c2n[nH]c(=S)n2Cc2ccccc2)c1	–	5.62µM	–	–
COc1ccccc1C1CN(Cc2ccc(Sc3nncn3C)o2)Cc2ccccc2O1 (centres undefined)	·	·	·	–
COc1cc(C2Oc3nc(SC)nnc3-c3ccccc3N2C(C)=O)cc(Cl)c1OC (centres undefined)	·	–	–	–
O=[N+]([O-])C(Br)(CO)CO	·	10µM	·	·
O=C(CCCCn1c(=O)c2ccccc2n(Cc2cccc(Cl)c2)c1=O)NCc1ccc2c(c1)OCO2	·	–	–	–
OCCN(CC#CC(O)(c1ccccc1)c1ccccc1)CCO	–	–	40µM	–
